Source: PubChem
In the library only some 9.2% were active in any assay of this set; here they are far more common.
ELG1 genotoxic: qHTS screen for small molecules that induce genotoxicity in human embryonic kidney (HEK293T) cells expressing luciferase-tagged ELG1 | 1.3% of 330,000 active | AID 504466, 2011 | Potency, µM (top dose mostly 46 µM), for inactives: top-dose activity change, positive = activation, hits mostly activators | HEK293T ELG1-luciferase reporter, luminescence, 16 h; note: % of control where 0% means no effect; nearly all actives have a fitted effect of over 60% in size
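Step 1: seed 2,000 HEK293T ELG1-luciferase cells per well. Step 2: add compound or DMSO, incubate 16 hr at 37 °C. Step 3: ONE-Glo, 30 min at room temperature, read luminescence.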
FLuc modulator: qHTS profiling assay for firefly luciferase inhibitor/activator using purifed enzyme and Km concentrations of substrates (counterscreen for miR-21 project) | Luciferin 4-monooxygenase (Photinus pyralis), P08659 | purified FLuc, Km substrates, luminescence inhibition | Potency, µM (titrated, usually from 57.5 µM), inactives show at the highest dose activity change, negative = inhibition, actives largely listed as inhibitors | 6.9% of 360,000 active | AID 588342, 2011;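 note: plate controls were vehicle for no effect and reference inhibitor for full effect; nearly all actives have a fitted effect of over 55% in size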
Target sequence (P08659 whole entry, looked up): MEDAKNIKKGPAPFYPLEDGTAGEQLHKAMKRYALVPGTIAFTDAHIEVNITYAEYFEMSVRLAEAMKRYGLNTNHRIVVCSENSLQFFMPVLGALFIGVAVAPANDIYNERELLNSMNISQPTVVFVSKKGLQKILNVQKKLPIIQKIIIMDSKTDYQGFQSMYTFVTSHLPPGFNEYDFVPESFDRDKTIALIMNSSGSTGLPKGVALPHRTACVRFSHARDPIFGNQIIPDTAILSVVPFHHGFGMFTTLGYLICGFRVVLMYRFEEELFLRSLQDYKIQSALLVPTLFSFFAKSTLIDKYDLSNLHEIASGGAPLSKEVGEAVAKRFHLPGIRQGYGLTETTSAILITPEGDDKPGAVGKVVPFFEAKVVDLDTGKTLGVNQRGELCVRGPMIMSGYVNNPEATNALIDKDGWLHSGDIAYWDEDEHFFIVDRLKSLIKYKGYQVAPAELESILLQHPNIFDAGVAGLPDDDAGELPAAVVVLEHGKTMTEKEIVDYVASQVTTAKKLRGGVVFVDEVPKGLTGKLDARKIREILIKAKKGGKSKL
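Purified P. pyralis luciferase, 10 nM final, with Km-level 10 uM D-luciferin and 10 uM ATP in 50 mM Tris acetate pH 7.5, 10 mM Mg acetate, 0.01% Tween-20, 0.05% BSA; 6-point qHTS titration about 60 µM downward; luminescence read.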
SMN2 splice enh: qHTS Assay for Enhancers of SMN2 Splice Variant Expression | HEK293 SMN2-luciferase splicing reporter, luminescence, 30-36 h | Potency, µM (doses to about 46.1 µM), for the others: at the top dose activity change, positive = activation, hits mostly activators | 2.8% of 210,000 active; note: % of control where 0% means no effect; nearly all actives have a fitted effect of over 55% in size
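qHTS luciferase splicing reporter: luminescence rises when SMN2 exon 7 is included in transfected HEK293 cells. Compound exposure lasted 30-36 h at 37C, with 4.5 mM final sodium butyrate as control, followed by a ONE-Glo read.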
Rab9 prom act: qHTS Assay for Rab9 Promoter Activators; Huh7 Rab9 promoter-luciferase reporter, luminescence, 24 h; Potency, µM (top dose mostly 9.22 µM), without a hit: top-dose activation, negative = inhibition, usual class: activators; 2.8% of 320,000 active; note: % of control where 0% means no effect; nearly all actives have a fitted effect of over 60% in size
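Steps: seed 1500 Huh7 Rab9-luc cells per well, rest 2 h at 37 °C; add compound in DMSO; incubate 24 h; add luciferase reagent, 10 min ambient; read luminescence.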
NPC1 prom act: qHTS Assay for NPC1 Promoter Activators; Huh7 NPC1 promoter luciferase reporter, 24 h; Potency, µM (series often up to 9.22 µM), for inactives: at the top dose activation, hits mostly activators; 2.4% of 320,000 active; AID 485313, 2010; note: % of control where 0% means no effect; nearly all actives have a fitted effect of over 60% in size
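Compounds in DMSO were transferred onto Huh7 NPC1-luciferase reporter cells pre-incubated 2 h; after 24 h at 37 °C, Amplite reagent was dispensed and luminescence recorded 10 min later.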
ELG1 repair inh: qHTS screen for small molecules that inhibit ELG1-dependent DNA repair in human embryonic kidney (HEK293T) cells expressing luciferase-tagged ELG1 | HEK293T ELG1-luciferase reporter, luminescence, 16 h; DNA damage induced by 5-fluorouridine | Potency, µM (series often up to 46.1 µM), for inactives: top-dose activity change, negative = inhibition, actives largely listed as inhibitors | 2.3% of 330,000 active | AID 504467, 2011; note: % is set by controls: 0 for no effect and ±100 for the full control effect; nearly all actives have a fitted effect of over 55% in size
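HEK293T cells expressing luciferase-tagged ELG1 (2,000/well) received 5-Fluorouridine plus compound or DMSO for 16 hr at 37 °C. Luciferase was read by ONE-Glo luminescence after 30 min at room temperature.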
Active calls of the source: *; ? = inconclusive; . = not tested or not shown. Calls come from the whole dose curve; as a rule, active = well fitted curve in the direction sought with a large enough effect; inconclusive = small, poorly fitted or top-dose-only effect, or another doubt; inactive = no such curve, though single readings can be large; an effect the other way counts as inactive or inconclusive. Potency is the fitted concentration of half-maximal effect.

SMILES | ELG1 genotoxic | FLuc modulator | SMN2 splice enh | Rab9 prom act | NPC1 prom act | ELG1 repair inh
Cc1ccc(-c2cc(C(=O)N3N=C(C(F)F)CC3(O)C(F)F)c3ccccc3n2)cc1C (centres undefined) | -2.9% | 7.57µM* | 8.2% | 0.9% | 16.1% | ?
Clc1ccc(C2=Nn3c(nnc3-c3n[nH]c4c3CCC4)SC2)cc1Cl | ? | 0.1% | 10µM* | -5.0% | -8.9% | ?
CCc1ccccc1NC(=O)CSC1=Nc2ccccc2C2=NC(Cc3ccccc3)C(=O)N12 (centres undefined) | . | -6.0% | . | . | . | .
CNC(=S)N/N=C/c1cn(CCOc2ccc(OC)cc2)c2ccccc12 | 5.5% | 21.3µM* | ? | -2.8% | -0.7% | ?
CCN(C(=O)COC(=O)c1[nH]c(C)c(C(C)=O)c1C)c1c(N)n(Cc2ccccc2)c(=O)[nH]c1=O | 0.6% | 4.4% | . | 0.8% | 1.5% | -1.0%
Cc1ccc(-c2cc(C(=O)Nc3ccncc3)c3ccccc3n2)cc1 | 0.4% | 10.7µM* | . | 0.1% | -2.6% | ?
Nc1nc2cc3ccccc3cc2[nH]c1=O | 7.1% | -9.8% | . | 10.4% | -3.8% | 6.5%
COc1ccc(/C=C/C(=O)c2ccc([N+](=O)[O-])o2)cc1OC | ? | -7.8% | . | -38.8% | -36.5% | 11.6µM*
Cc1oc(-c2cccc(Cl)c2)nc1CN(C)C1CCOC1 (centres undefined) | -0.7% | -3.1% | . | -1.3% | -6.2% | -1.9%
COc1ccc(NC(=O)Nc2cccc3ccccc23)cc1OC | 8.5% | -8.1% | . | -1.1% | -2.1% | 2.4%
COc1cccc(C(=O)Nc2ccc3nc(N4CCN(c5ncccn5)CC4)cc(C)c3c2)c1OC | -12.1% | . | -90.5% | -12.9% | -16.5% | 2.59µM*
Cc1ccc2nc(NC3=NCN(Cc4ccccc4)CN3)nc(C)c2c1 | -1.2% | 2.6% | -0.1% | 1.5% | -4.2% | -2.7%
Cc1ccccc1COc1ccc(/C(O)=C2/C(=O)C(=O)N(CCCn3ccnc3)C2c2ccco2)cc1 (centres undefined) | 5.4% | -19.0% | 0.2% | 8.7% | 6.0% | 5.7%
CN(C)c1ccc(CN2CCc3nc(N4CCN(c5ccccn5)CC4)ncc3C2)cc1 | . | 2.0% | . | . | . | .
COc1cc(Br)c(C2CC(=O)Nc3cc(OC)c(OC)c(OC)c32)cc1OC (centres undefined) | . | 0.1% | -3.7% | . | . | .
CCOC(=O)/C(=C\C=C1/Sc2cc(OCC)c(OCC)cc2N1CC)C(C)=O | -5.0% | 0.5% | -46.8% | 2.3% | 1.1% | 16.4µM*
Cc1cc(=O)[nH]c(SCC(=O)Nc2nnc(CC(C)C)s2)n1 | -1.1% | 3.2% | -18.7% | -1.4% | 0.1% | 9.8%
CCC(C)NC(=O)CNC(=O)c1nn(-c2ccc(OC)cc2)c(=O)c2ccccc12 (centres undefined) | -3.5% | -10.6% | . | -0.6% | -3.3% | 2.2%
CC(C)c1ccc(NC(=O)C2=NNC(=O)CC2)cc1 | ? | 12µM* | . | 3.16µM* | 2.82µM* | ?
O=C(NC(=S)Nc1ccccc1O)c1ccccc1Cl | ? | 23.9µM* | 12.6µM* | 3.16µM* | ? | ?
CCn1cc(Br)c(C(=O)Nc2cccc(SC)c2)n1 | ? | 23.9µM* | 35.5µM* | ? | 24.6% | ?
O=C(Nc1ccc2c(c1)ncn2C1CCCCC1)c1ccco1 | ? | 13.5µM* | 22.6% | 3.55µM* | ? | ?
O=C(Nc1ccc(OC(F)(F)F)cc1)c1cnccn1 | ? | 12µM* | . | 2.82µM* | 1.78µM* | ?
COc1ccc(OCc2cc(C(=O)N(C)CCC3CCOCC3)no2)c(Cl)c1 | ? | 16.9µM* | . | ? | ? | ?
